Compound activity deposited in PubChem by several laboratories.
HSF1 inh: HSF1 inhibition. NIH3T3-HGL HSE-luciferase, MG132-induced, luminescence 8 h; hits give low values. activity change, negative = inhibition, % at 7.5 µM (by protocol). 0.77% of 300,000 active;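 active means more than half of replicate wells show activity change below -50%, luminescence cut by over half; inconclusive means some wells, but at most half, below -50%; inactive means no replicate well below -50%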;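 further: luciferase reports HSF-1 transcriptional activity via heat shock element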
HSP90 refold inh: inhibitors of HSP90 luciferase refolding in rabbit reticulocyte lysate; luciferase refolding luminescence, 3 h; inhibition, % at 5.6 µM; 0.91% of 290,000 active; AID 1789;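 active means inhibition above the screen-wide mean plus 3 SD, computed separately per campaign, cut at about 16% in these data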;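 further: inhibitors lower the luminescence because luciferase stays unfolded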
HSF-1 act: increases HSF-1 driven luciferase reporter signal. NIH3T3-HGL HSF-1 luciferase reporter, MG132, 8 h; 100% = twice DMSO control signal. 1.7% of 300,000 active. AID 504408. activation, % at 9 µM;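 active means mean replicate activation of at least 50% with a set share of replicates each reaching 50%; inconclusive means only one of those two conditions met; inactive means mean below 50% and too few replicates reaching it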
Hsp70 act: Hsp70 transcriptional activation, primary screen | HeLa Hsp70 promoter luciferase reporter, luminescence; scaled: vehicle 0, proteasome-inhibitor control 100% | activation, % at 10 µM | 0.04% of 200,000 active;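 active means activation above the mean across all tested compounds plus 3 SD, cutoff set per campaign, cut at about 5.5% in these data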
NALP1 inh: NALP1 inhibition; inhibition, % at 10 µM; S. cerevisiae NALP1/ASC/caspase-1 growth, X-gal OD620, 72 h; 0.61% of 280,000 active; AID 2071; in the data active means inhibition mostly above about 24%, no sharp cut-off; inactive means mostly below about 32%
pCIP destab: lowers stability of the mouse p/CIP coactivator protein; F442A p/CIP-EGFP cells, EGFP fluorescence, 16 h; decrease of EGFP signal, % at 10 µM; AID 1984; 0.01% of 290,000 active;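 active means EGFP signal decrease of at least 30% at 10 µM or well 3 SD below plate mean, unless failing retest; inactive means the rest, including hits failing retest or dose response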
Target sequence (Q05BA5 1-1403): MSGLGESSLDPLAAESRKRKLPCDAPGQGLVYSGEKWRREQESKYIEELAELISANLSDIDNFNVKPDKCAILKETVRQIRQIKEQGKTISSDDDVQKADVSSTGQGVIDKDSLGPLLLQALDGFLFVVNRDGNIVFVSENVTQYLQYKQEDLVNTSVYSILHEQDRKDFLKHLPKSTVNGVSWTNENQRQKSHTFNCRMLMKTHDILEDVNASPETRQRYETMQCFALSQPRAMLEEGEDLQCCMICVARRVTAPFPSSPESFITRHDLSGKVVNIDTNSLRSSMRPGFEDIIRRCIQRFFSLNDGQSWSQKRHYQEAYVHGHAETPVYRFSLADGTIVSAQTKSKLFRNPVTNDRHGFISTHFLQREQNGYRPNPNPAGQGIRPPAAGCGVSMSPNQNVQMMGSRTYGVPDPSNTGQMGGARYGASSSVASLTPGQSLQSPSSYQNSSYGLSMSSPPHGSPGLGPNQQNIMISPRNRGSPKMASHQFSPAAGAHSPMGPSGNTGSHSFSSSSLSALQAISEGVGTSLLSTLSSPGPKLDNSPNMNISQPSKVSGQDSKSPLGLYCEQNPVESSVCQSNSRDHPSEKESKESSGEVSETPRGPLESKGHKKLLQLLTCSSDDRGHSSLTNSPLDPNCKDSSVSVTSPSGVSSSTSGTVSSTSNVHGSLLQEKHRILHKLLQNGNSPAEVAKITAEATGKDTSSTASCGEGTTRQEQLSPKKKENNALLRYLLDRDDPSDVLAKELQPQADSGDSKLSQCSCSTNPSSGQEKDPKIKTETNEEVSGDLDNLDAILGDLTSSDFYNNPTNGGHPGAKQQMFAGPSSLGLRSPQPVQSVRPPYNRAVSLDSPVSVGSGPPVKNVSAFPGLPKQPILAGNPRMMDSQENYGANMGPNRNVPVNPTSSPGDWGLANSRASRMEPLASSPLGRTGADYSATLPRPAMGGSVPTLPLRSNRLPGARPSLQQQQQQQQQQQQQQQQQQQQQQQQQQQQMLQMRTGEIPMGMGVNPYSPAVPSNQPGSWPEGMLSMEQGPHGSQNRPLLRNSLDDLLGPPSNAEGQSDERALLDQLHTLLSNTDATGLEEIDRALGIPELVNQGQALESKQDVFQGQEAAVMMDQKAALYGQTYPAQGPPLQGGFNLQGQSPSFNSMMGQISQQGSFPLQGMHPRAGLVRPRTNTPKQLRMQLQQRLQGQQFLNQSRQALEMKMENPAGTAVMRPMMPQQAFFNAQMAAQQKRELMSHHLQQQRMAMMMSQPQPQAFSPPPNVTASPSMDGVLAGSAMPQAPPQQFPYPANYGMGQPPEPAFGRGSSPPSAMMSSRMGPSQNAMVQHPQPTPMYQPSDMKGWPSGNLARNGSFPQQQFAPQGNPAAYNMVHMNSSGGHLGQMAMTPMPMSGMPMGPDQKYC
Of the large screens only hits and unclear results are named; the others gave an inactive call; ! = not confirmed by another sample. Shown are actives, neighbours in structure and some others; about 3.8% of the full set was active somewhere.

O=C(CN1CCN(c2ccc(F)cc2)CC1)N1CCC(Cc2ccccc2)CC1	NALP1 inh 31
O=[N+]([O-])c1ccc(N2CCc3ccccc3C2)cc1	HSF-1 act 72.6 (no result: Hsp70 act)
CCOc1ccc2c(c1)c(=O)c(S(=O)(=O)c1ccc(CC)cc1)cn2C	none (no result: Hsp70 act)
Clc1ccc(-c2cc(CSc3cccc(Cl)c3)on2)cc1	none
Cc1nc([N+](=O)[O-])c(Br)n1CC(=O)c1ccc(Cl)cc1	none
O=[N+]([O-])c1ccc(C(O)CSC(=S)N2CCCCC2)cc1 (stereo not drawn)	HSF-1 act 70 (no result: Hsp70 act)
COc1ccc(CNC(=O)CN2CCN(c3ccccc3)CC2)cc1	none (no result: Hsp70 act)
CC(NCc1ccc(F)cc1)C(=O)NC1CCCCC1 (stereo not drawn)	NALP1 inh 43.5
O=C(Nc1ccc(-n2cnnn2)cc1)c1cn2ccccc2n1	none (no result: Hsp70 act)
CCN(CC)CCCNC(=O)c1cn(CCOC)c(=O)c2c1c1ccccc1n2C	NALP1 inh 30.6
CCOc1ccc(CC(=O)N/N=C(\C)c2cccnc2)cc1	none (no result: Hsp70 act)
COc1cccc(OC)c1/C=C/C(=O)NC1CCCCC1	none (no result: Hsp70 act)
CCCOC(=O)c1ccc(-c2ccc(C=O)o2)cc1	HSP90 refold inh 36, HSF-1 act 66
Clc1cccc(Cl)c1CSc1nnc2ccccn12	none
COc1ccc(/C(N)=N/OC(=O)CSc2ccc(C)cc2)cc1OC	HSF-1 act 57
CCc1ccccc1NC1=NCC(=O)N1C1CCCCC1	HSF-1 act 59.2
CCOc1ccc(-c2c(C(=O)N/N=C/C3CC=CCC3)nnn2-c2nonc2N)cc1 (stereo not drawn)	none (no result: Hsp70 act)
COc1ccccc1NC(=O)CSc1nc2n[nH]c(C)c2c(=N)n1-c1ccccc1Cl	HSF-1 act 60
O=C1N[C@@H](Cc2cn(S(=O)(=O)c3ccc([N+](=O)[O-])cc3)c3ccccc23)C(=O)N[C@H]1Cc1ccccc1	none (no result: HSP90 refold inh, Hsp70 act, NALP1 inh, pCIP destab)
COc1cc(/C=N/Nc2snc(SC)c2C#N)ccc1O	HSF-1 act 74.6
CCOc1ccccc1OCCn1ncc2ccc(OC)c(OC)c2c1=O	none
OC(CC#CCN1CCCC1)(c1ccccc1)c1ccccc1	none (no result: Hsp70 act)
Clc1ccc(-c2nnc(SCc3nc4ccccc4[nH]3)o2)c(Cl)c1	HSF-1 act 75.3
COc1ccc(-c2[nH]ncc2CN2CCN(C3CCCCC3)C(=O)C2)cc1F	HSF-1 act 56.3
COc1cccc(/C=N/NC(=O)Cn2cnc3c2c(=O)n(C)c(=O)n3C)c1OC	none (no result: Hsp70 act)
CCC/C(O)=C1\C(=O)CCCC1=NCCc1c(C)[nH]c2ccc(OC)cc12	NALP1 inh 19
O=C(CSC(=S)N1CCCC1)NCCc1ccccc1	none (no result: HSP90 refold inh, Hsp70 act, NALP1 inh, pCIP destab)
COc1ccc(S(=O)(=O)NNC(=O)C23CC4CC(CC(C4)C2)C3)cc1[N+](=O)[O-]	none (no result: HSP90 refold inh, Hsp70 act, NALP1 inh, pCIP destab)
CCOC(=O)c1ccc(-c2ccc(/C=N/NC(=O)Cc3nnc(N)s3)o2)cc1	HSF-1 act 71 (no result: Hsp70 act, NALP1 inh)
CCN1CCN(c2c(Cl)cccc2NC(=O)c2cc3ccccc3o2)CC1	none (no result: Hsp70 act)
CC(C)NC(=O)COc1coc(CN2CCN(c3ccccc3)CC2)cc1=O	HSF1 inh -52.8 (no result: Hsp70 act)
CCCCn1c(N)c(N(Cc2ccccc2OC)C(=O)CN2C(=O)NC(C)(c3ccccc3)C2=O)c(=O)[nH]c1=O (stereo not drawn)	none (no result: HSP90 refold inh, Hsp70 act, NALP1 inh, pCIP destab)
Oc1c(C(Nc2cccc(C(F)(F)F)c2)c2ccncc2)ccc2cccnc12 (stereo not drawn)	none
Cc1cccc(Nc2nnc(SCC(=O)Nc3cccc(S(=O)(=O)N4CCCCC4)c3)s2)c1	HSF-1 act 58
Clc1ccccc1OCCCOc1cccc2cccnc12	HSF-1 act 106 (no result: Hsp70 act)
COc1cccc(CN(C)C(=O)c2cc(-c3cccs3)nc3ccccc23)c1	none (no result: Hsp70 act)
CCOC(=O)c1c(C)[nH]c(C)c1S(=O)(=O)N(C)CC(=O)Nc1ccccc1F	none (no result: Hsp70 act)
CSCCC(NS(=O)(=O)c1ccc(Cl)cc1)C(=O)OCC(=O)N(C(C)C)C(C)C (stereo not drawn)	NALP1 inh 35.2
COc1ccccc1N=Nc1nc(-c2ccccc2)c(-c2ccccc2)[nH]1	none
CN(C)c1nc(N)nc(CSc2nnnn2-c2ccc(F)cc2)n1	HSF-1 act 60.2
Clc1cccc2c3c([nH]c12)CCNC3	none (no result: Hsp70 act)
COCCNC(=O)C(c1ccc(C)cc1)N(C(=O)CCC(=O)Nc1ccccn1)c1ccc(C)cc1 (stereo not drawn)	none (no result: Hsp70 act)
Cc1ccc2cc3c(N)c(C(=O)N4CCOCC4)sc3nc2c1	HSF-1 act 67
Clc1ccc(CN=C2Nc3ccccc3CS2)cc1	HSF-1 act 66
CCCn1nc([N+](=O)[O-])c(C(C#N)c2nc3ccccc3s2)c(Cl)c1=O (stereo not drawn)	HSF-1 act 60.2
Cc1ccc(S(=O)(=O)N2CCC(C(=O)N3CC(C)OC(C)C3)CC2)cc1 (stereo not drawn)	none (no result: Hsp70 act)
N#CC1=C(N)N(c2ccc(Oc3ccccc3)cc2)C(=O)C1	HSF1 inh -89
CNS(=O)(=O)c1ccc(NS(=O)(=O)c2ccccc2F)cc1	none
O=[N+]([O-])c1ccccc1OCCCOc1cccc2cccnc12	HSF-1 act 55 (no result: Hsp70 act)
O=C1C2CC=CCC2C(=O)N1Cc1nnc(-c2ccc(Cl)cc2)o1 (stereo not drawn)	HSF-1 act 55.9
Cc1ccc(C)c2[nH]c(=O)c(CN(Cc3cccs3)C(=S)NCc3ccco3)cc12	HSF-1 act 76.6
COc1ccc(C2CC(=O)C(C=NCCO)=C(O)C2)cc1 (stereo not drawn)	none (no result: Hsp70 act)
CN1/C(=C\C(=O)c2cccnc2)C(C)(C)c2ccccc21	none
O=C(NC1CCN(Cc2ccccc2)CC1)c1ccccc1Cl	none (no result: Hsp70 act)
Cc1ccc(C(=O)N/C(=C\c2ccc(-c3ccc(Br)cc3)o2)C(=O)NCCCN(C)C)cc1	HSF1 inh -97
O=C(Nc1ccc(S(=O)(=O)Nc2cnc3ccccc3n2)cc1)c1cc(F)c(F)cc1Cl	none (no result: Hsp70 act)
COCCNC(=S)N1CCc2cc(OC)c(OC)cc2C1COc1ccc(F)cc1 (stereo not drawn)	none
Cc1ccc(SCc2cn3cc(Cl)ccc3n2)cc1	HSF-1 act 54 (no result: Hsp70 act, NALP1 inh)
O=C(Nc1cccc(S(=O)(=O)N2CCOCC2)c1)c1ccccn1	HSF1 inh -70 (no result: Hsp70 act, NALP1 inh)
CC(=O)Nc1cccc(C(=O)OCC(=O)NC(=O)c2ccccc2)c1	none (no result: HSP90 refold inh, Hsp70 act, NALP1 inh, pCIP destab)
Cc1ccc(/C(N)=N/OC(=O)/C=C/c2ccccc2)cc1	none
COc1ccc(NC(=O)[C@@H](NC(=O)c2ccccc2F)C(C)C)cc1S(=O)(=O)N1CCOCC1	none
CCN(c1ccccc1)S(=O)(=O)c1ccc(C(=O)OC(C)C(=O)NCCC2=CCCCC2)cc1 (stereo not drawn)	none
Cc1ccc(C)c(N2CCN(C(=O)c3cc(S(=O)(=O)N4CCCC4)cn3C)CC2)c1	HSF1 inh -68 (no result: Hsp70 act)
